Pf gametocyte – inhibitors of late stage P. falciparum gametocyte viability. inhibition, % at 10.9 µM. P. falciparum stage V gametocytes, ATP luminescence, 24 h. actives 0.065% (n = 150,000);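 active means inhibition above the mean plus 3 SD of compounds within the control limits, set per campaign, cut at about 38% in these data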
EP2 mod – modulators of human EP2 prostaglandin E2 receptor | P43116 | EP2-expressing cells, cAMP HTRF FRET, PGE2 co-stimulation | induction, % at 25 µM | actives 0.83% (n = 260,000) | AID 940;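 active means compounds whose cAMP rise, as percent of the full-agonist control response, exceeds 60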;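 further: rat C6 glioma line stably carrying human EP2 under a CMV promoter; the protocol text gives 20 µM as final concentration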
Target sequence (P43116 whole entry, looked up): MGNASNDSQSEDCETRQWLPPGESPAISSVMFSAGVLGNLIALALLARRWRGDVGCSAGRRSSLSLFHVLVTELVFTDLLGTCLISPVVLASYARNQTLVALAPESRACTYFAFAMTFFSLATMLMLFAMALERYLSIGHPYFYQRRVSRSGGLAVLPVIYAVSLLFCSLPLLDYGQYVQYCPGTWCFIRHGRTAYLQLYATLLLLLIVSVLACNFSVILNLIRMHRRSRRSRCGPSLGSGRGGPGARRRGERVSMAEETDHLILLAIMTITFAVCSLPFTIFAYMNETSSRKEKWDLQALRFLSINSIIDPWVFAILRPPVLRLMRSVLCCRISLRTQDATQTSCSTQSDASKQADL
Furin inhibitor – human furin inhibition. AID 463115. purified furin, fluorogenic substrate cleavage. inhibition, % at 20 µM or 30 µM. actives 0.061% (n = 220,000); in the data active means inhibition above about 25%
HSV replic up – HSV replication enhancement | HSV replication augmentation in cells, fold increase | maximum fold increase | actives 0.005% (n = 220,000) | AID 1956; in the data active means maximum fold increase above about 1.5; inconclusive means no clear call, values can overlap the other calls; tested in PC3 cells
EP2 antag – inhibitors of human EP2 prostaglandin E2 receptor | AID 1422 | C6 glioma cells expressing human EP2, cAMP TR-FRET; cells stimulated with saturating PGE2 | inhibition, % at 25 µM | P43116 | actives 0.52% (n = 260,000);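 active means percent inhibition above 40 after rounding to a whole number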;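 further: rat C6 glioma host cells with rolipram phosphodiesterase inhibitor present; the protocol text gives 20 µM as final concentration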
Large screens that a line does not name were inactive; ! = repeats disagree. An excerpt weighted towards active compounds, which were near 1.4% of everything screened.

CO[C@@H]1/C=C\O[C@]2(C)Oc3c(C)c(O)c4c(O)c(c(CN(C)C)c(O)c4c3C2=O)NC(=O)C(C)=C/C=C\[C@@H](C)[C@@H](O)[C@H](C)[C@@H](O)[C@H](C)[C@H](OC(C)=O)[C@@H]1C	EP2 antag 52 (no result: Pf gametocyte, Furin inhibitor, HSV replic up)
COc1ccc(/C=C2\SC(=S)N(C(Cc3ccccc3)C(=O)O)C2=O)cc1 (centres undefined)	none
COc1cc(/C=C2\SC(=S)N(NS(=O)(=O)c3ccccc3)C2=O)ccc1O	HSV replic up inconclusive
CCOc1cc(C)nc(N2CCC(C(=O)Nc3ccccc3OCC)CC2)n1	EP2 mod 92! (no result: Pf gametocyte)
CCCN1/C(=C2/SC(=S)N(CC)C2=O)C=Cc2ccccc21	EP2 mod 63 (no result: Pf gametocyte)
CC1=CC(C)C2C(=O)N(c3ccccc3)C(=O)C2C1 (centres undefined)	none
CCN1C(=O)c2cccc3c(NC(=O)C(C)(C)C)ccc1c23	EP2 antag 50
COc1ccccc1-c1ccc(NC2CCCC2)nn1	none (no result: Pf gametocyte)
C[C@@]12CC[C@@H]3[C@H](CCC4=CC(=O)CC[C@]43C)[C@H]1CC[C@H]2C(=O)COS(=O)(=O)c1ccc(Br)cc1	EP2 antag 44 (no result: Pf gametocyte, Furin inhibitor, HSV replic up)
O=C1CCC/C(=N\NC(=O)c2ccc(COc3ccccc3-c3ccccc3)cc2)C1	none
Cc1ccc2nc(-c3ccc(NS(C)(=O)=O)cc3)cc(-c3ccccc3)c2c1	none (no result: Pf gametocyte)
CCn1cc(C=C2C(=O)c3ccccc3C2=O)c2ccccc21	EP2 antag 42.1
CCOC(=O)C(C)Sc1nc(-c2ccccc2)ccc1C#N (centres undefined)	EP2 mod 62 (no result: Pf gametocyte, Furin inhibitor, HSV replic up)
N/C(Cc1ccc(Cl)c(Cl)c1)=N\OC(=O)c1cccs1	none
Cc1c(-c2nc(-c3ccc(C(C)(C)C)cc3)no2)n(C)oc1=O	EP2 mod 72
CC(=O)NC1(C(F)(F)F)NC(=O)N(C2CCCCC2)C1=O (centres undefined)	none
COc1ccccc1N1CC(C(=O)OCC(=O)c2ccc(F)cc2)CC1=O (centres undefined)	none
COc1ccccc1C(=O)Nc1nnc(-c2ccco2)s1	EP2 antag 44
Cc1n[nH]c(=S)n(NC(=O)CC(=O)Nn2c(=S)[nH]nc(C)c2=O)c1=O	none
CCc1ccc(NC(=O)N(Cc2ccco2)C(C)c2cccs2)cc1 (centres undefined)	none (no result: Pf gametocyte)
COc1ccc(CCNC(=O)COC(=O)c2ccc(Br)o2)cc1	none (no result: Pf gametocyte)
O=C(CSc1nnc(-c2ccc(O)cc2)n1Cc1ccco1)N1CCc2ccccc2C1	none
CCN(CC)C(=O)c1sc(NC(=O)c2ccoc2C)c(C(=O)OC)c1C	none (no result: Pf gametocyte)
CC(C)(C)c1ccc(O)c(CN(Cc2cc(C(C)(C)C)ccc2O)c2ccccc2)c1	EP2 antag 55 (no result: Pf gametocyte, Furin inhibitor, HSV replic up)
CCC(=O)Nc1ccc(NC(=O)c2ccc([N+](=O)[O-])o2)cc1	EP2 antag 68 (no result: Pf gametocyte, Furin inhibitor, HSV replic up)
Cc1ccc(O)c(C2=Nc3ccccc3N=C(c3ccco3)C2)c1	EP2 mod 63 (no result: Pf gametocyte)
O=C1Cc2ccccc2C(=O)N1OCc1ccc(Cl)cc1	Pf gametocyte 41
N=C1[C@H](O)[C@]2(I)c3ccccc3N3C(=N)[C@H](O)[C@@H]4c5ccccc5N1[C@@H]4[C@@H]32	EP2 antag 68 (no result: Pf gametocyte, Furin inhibitor, HSV replic up)
COCCNC(=O)C(c1ccccc1)N(Cc1cccs1)C(=O)Cn1nnc2ccccc21 (centres undefined)	none (no result: Pf gametocyte)
c1ccc(CCN(Cc2ccccc2)Cc2nc(C3CC3)no2)cc1	EP2 mod 62
Cc1onc(-c2ccccc2Cl)c1C(=O)Nc1sc2c(c1C(N)=O)CCC(C)C2 (centres undefined)	EP2 mod 61.8 (no result: HSV replic up, EP2 antag)
CC1(C)CC(=O)C2=C(C1)OC1=C(C(=O)CC(C)(C)C1)C2c1ccc(O)c([N+](=O)[O-])c1	none
CC(NC(=O)/C(C#N)=C/c1ccc(Cl)c([N+](=O)[O-])c1)c1ccccc1 (centres undefined)	EP2 antag 68.7
CCN(CC)C(=O)c1sc2nc(N3CCOCC3)c3c(c2c1N)CCCC3	none
COc1ccc(-c2nc(-c3ccc(C)nc3OC)no2)cc1OC	none (no result: Pf gametocyte, Furin inhibitor, HSV replic up)
Cc1sc(NC(=O)c2ccccc2)c(C(=O)c2ccccc2)c1C	EP2 mod 65 (no result: Pf gametocyte)
O=C(Nc1nnc(-c2ccco2)s1)c1ccccc1	EP2 antag 46 (no result: Pf gametocyte)
Oc1ccc(/C=N/Nc2cccc3cccnc23)c(O)c1	EP2 antag 51
O=C(NCc1ccc(-c2nc3ccccc3s2)cc1)c1ccc(Br)o1	none (no result: Pf gametocyte)
CS(=O)(=O)c1ccc2nc(N)sc2c1	none (no result: Pf gametocyte)
COc1ccc(C2(O)CN(c3ccccc3)C3=[N+]2CCS3)cc1OC (centres undefined)	none (no result: Pf gametocyte)
COc1ccc(Cn2c(C)c(C)c(C#N)c2NC(=O)Nc2ccccc2)cc1	none (no result: Pf gametocyte, HSV replic up, EP2 antag)
CCCCOC(=O)CN1C(=O)c2ccc(C(=O)OCCCC)cc2C1=O	EP2 mod 63 (no result: Pf gametocyte)
CCN(CC)S(=O)(=O)c1ccc(-c2nnc(SCc3nnc(-c4ccccc4)o3)o2)cc1	EP2 antag 105 (no result: Pf gametocyte)
CCOC(=O)C1=C(C)N(c2ccc(OC)cc2)C(=O)/C1=C\c1cccs1	none

Screening data deposited in PubChem BioAssay by several laboratories.
